Over roughly 1,700 compounds, “T3 sensor activation Q score (MG/GFP ratio z-score vs DMSO controls)” has its median near 0.25; the highest 2% begin near 1.9. What follows is part of a selection rich in the highest values, with near analogues and random picks from the rest.
Test system: ppGalNAc-T3 sensor
Assay: T3 sensor activation Q score (MG/GFP ratio z-score vs DMSO controls) (SD units); higher = more sensor activation (inhibition of ppGalNAc-T3 glycosylation)
Conditions: HEK293 sensor cells; 10 µM; 6 h
Method: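 Cells were treated with compound at 10 uM for 6 h, then MG/GFP ratio was read by flow cytometry (10,000 cells per well, duplicate wells). Q = (R - R_neg)/SD_neg relative to DMSO vehicle controls; the signal rises when the glycosyltransferase is inhibited.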

Compound | T3 sensor activation Q score
O=S(=O)(c1ccc2c(c1)CCCN2)N1CCC[C@H]2CCCC[C@@H]21 | 0.2
C1CCc2nc3c(nc2C1)CCCC3 | -0.2
C=CCNC(=S)N1CCN(c2ccccc2Cl)CC1 | -0.25
C=CCN=C(NC#N)SC | 0.05
CCCCCCCC1(C)NC(=O)NC1=O (stereo not given) | -1.9
N#CC1=C2CCCCC2(O)NC1=O (stereo not given) | -0.45
CC(C)(C)c1ccc(C(=O)N2CCOC23CCCCC3)cc1 | 1.85
Nc1ncnc2c([C@@H]3O[C@H](CO)[C@@H](O)[C@H]3O)c[nH]c12 | 0.15
Cc1cc(NC(=O)NC(=O)c2ccccc2NC(=O)C(C)N)ccc1Oc1ncc(Br)cn1 (stereo not given) | 4.35
O=C(Nc1ccc(Nc2ccncc2)cc1)c1ccc(Nc2ccnc3ccc([N+](=O)[O-])cc23)cc1 | 9.85
Cc1nnc2nc(-c3ccccc3)nc(-c3ccccc3)n12 | -1.75
CC1=Nc2ccccc2/C1=C\c1c(C)[nH]c2ccccc12 | -0.45
Cn1nc(SCc2ccccc2)c(=O)n(C(c2ccccc2)c2ccccc2)c1=O | -0.65
CSc1cccc(NC(=O)Nc2ccccc2C(N)=O)c1 | 0.9
CCOC(=O)c1cc[nH]c1CC(=O)NC | 0.6
CC1(C)OC2C(CO)OC(n3cnc4c(=S)nc[nH]c43)C2O1 (stereo not given) | 0.4
CC(C)(C)N1CC(OC(N)=O)C1 | 1.65
Cc1ccncc1C(N)=O | 1.9

Compound | T3 sensor activation Q score
OC[C@H]1O[C@@H](n2cnc3c2NC=NC[C@H]3O)C[C@@H]1O | 1.3
O=C(Nc1ccc2ncccc2c1)Nc1ccc2ncccc2c1 | 0.15
CC(C)CC(NC(=O)OCc1ccccc1)C(=O)NC(Cc1c[nH]c2ccccc12)C(=O)O (stereo not given) | -0.85
CC(=O)[C@@]1(O)[C@H](C)C[C@H]2[C@@H]3C=C(C)C4=Cc5c(cnn5-c5ccccc5)C[C@]4(C)[C@H]3[C@@H](O)C[C@@]21C | 5
Oc1ccc(Nc2ccnc3cc(Cl)ccc23)cc1 | 1.1
C#CCOCC1CN(c2ccccc2)C(=O)O1 (stereo not given) | 1.9
C[C@@H]1O[C@@H](Oc2c(-c3cc(O)c(O)c(O)c3)oc3cc(O)cc(O)c3c2=O)[C@H](O)[C@H](O)[C@H]1O | 0.05
O=C(O)C(=O)Nc1ncn[nH]1 | -1.75
COc1cccc(/C=C2\CCc3ccccc3C2=O)c1 | -0.1
COc1ccc(NC(=O)CC(C)=O)c(OC)c1 | -0.1
c1ccc(N=NN2CCOCC2)cc1 | -0.75
c1cc(CN2CCCNCCNCCCNCC2)ccc1CN1CCCNCCNCCCNCC1 | -0.5
Cc1ccn2c(C(C)O)nnc2c1 (stereo not given) | 0.05
CCOC(=O)C1(C#N)C(=O)CSC1=Nc1ccccc1Cl (stereo not given) | -1.05
Nc1c(Cl)cc(S(N)(=O)=O)cc1S(N)(=O)=O | 1.1
O=C1N=NC2=C1c1c3ccccc3c(O)n1CC2 | 1.7
O=c1cc(-c2ccccc2)oc2ccc(O)cc12 | 0.15
